Dyrk1A ADPGlo – inhibitors of rat Dyrk1A kinase; Q63470; ADP-Glo luminescence, NFATc1 peptide; inhibition, % at 12.5 µM; 310,000 compounds, 0.43% hits; in the data active means inhibition above about 50%;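 further: plate controls were vehicle with enzyme for no effect and no enzyme for full effect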
dFosB act-1 – mouse delta FosB homodimer activation. 340,000 compounds, 0.99% hits. activation, % at 25 µM. purified delta FosB, TAMRA-CDK5 oligo fluorescence polarization; percent of positive-control signal above neutral wells. P13346;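 active means mean activation above about 17%, with every replicate also reaching it, limit read from the data, passing the limit was not always enough; inconclusive means only one of the two conditions met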
Target sequence (P13346 whole entry, looked up): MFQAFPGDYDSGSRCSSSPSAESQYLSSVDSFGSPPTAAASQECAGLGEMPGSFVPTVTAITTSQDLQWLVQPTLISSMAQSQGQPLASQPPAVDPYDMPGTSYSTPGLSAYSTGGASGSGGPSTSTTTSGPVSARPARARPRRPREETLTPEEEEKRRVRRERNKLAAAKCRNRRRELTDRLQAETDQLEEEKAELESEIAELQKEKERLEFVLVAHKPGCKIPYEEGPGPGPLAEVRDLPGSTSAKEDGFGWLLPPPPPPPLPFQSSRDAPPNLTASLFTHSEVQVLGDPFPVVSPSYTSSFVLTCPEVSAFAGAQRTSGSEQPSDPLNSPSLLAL
SMARCA2 act – SMARCA2 function activation, primary screen | MG213 cells, MMTV-luciferase reporter, dexamethasone, overnight | AID 652017 | 370,000 compounds, 1% hits | activation, % at 9.1 µM; in the data active means activation above about 7.8%;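 further: 0% = vehicle wells and 100% = reference activator wells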
esBAF inh – blocks esBAF chromatin remodeling in mouse ES cells | Bmi1-luciferase knock-in reporter, 24 h; 100% = twice the neutral-well signal | reporter increase, % at 12.5 µM | 350,000 compounds, 2% hits | AID 602393; in the data active means activation above about 40%; inconclusive means no clear call, values can overlap the other calls;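 further: 0% = median of the plate's neutral control wells and 100% = double that signal; a rise in the Bmi1 reporter signal indicates esBAF inhibition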
CDK5 p35 inh – inhibitors of human CDK5/p35 kinase; Recombinant CDK5/p35, ADP-Glo luminescence, 60 min; inhibition, % at 10 µM; 330,000 compounds, 0.01% hits; AID 488839;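 active means highest replicate inhibition of at least 50% and at least 75% of replicates reaching 50%; inconclusive means only one of the two criteria met; inactive means both criteria failed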;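 further: plate controls were DMSO neutral control for no effect and GW8510 at 10 µM for full effect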
Rtt109 HAT inh – C. albicans Rtt109 histone acetyltransferase inhibition; purified Rtt109/Vps75, ThioGlo CoA-SH fluorescence, 4 h; inhibition, % at 34.9 µM; AID 540336; 330,000 compounds, 0.16% hits; Q5AAJ8;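 active means inhibition of at least 50% in every replicate; inconclusive means best replicate reaches 50% inhibition but some replicates fall short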
dFosB act-2 – activators of mouse delta FosB homodimer DNA binding; 2,400 tested, under 10 active; activation, % at 24.9 µM; AID 588690; shares compounds with dFosB act-1; purified delta FosB, TAMRA-CDK5 oligo fluorescence polarization; normalised: neutral wells 0, positive control 100;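 active means highest replicate activation at or above 34% and every replicate reaching that threshold; inconclusive means meets only one of the two criteria; inactive means meets neither criterion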;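 further: higher polarization means more probe DNA bound by delta FosB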
Numbers without * were called inactive; ? = inconclusive; nt = not tested or not shown. In the library only some 3.2% were active in any assay of this set; here they are far more common.

SMILES | Dyrk1A ADPGlo | dFosB act-1 | SMARCA2 act | esBAF inh | CDK5 p35 inh | Rtt109 HAT inh | dFosB act-2
CCOC(=O)CCNC(=O)Nc1ccc2nc(C)n(Cc3ccc(Cl)cc3)c(=O)c2c1 | 8 | -1 | -2 | 5 | 0 | nt | nt
COc1ccc(/C=C2\SC(=O)N(CC(=O)Nc3ccc(O)cc3)C2=O)cc1OC | -2 | 25* | -5 | -9 | -1 | 1 | 0
N/C(=N\OC(=O)COc1ccccc1Cl)c1ccccn1 | 1 | -3 | 6 | nt | -3 | -3 | nt
CN(C)C(=O)[C@H]1[C@H](CO)[C@H]2Cn3c(ccc(-c4cccc(F)c4)c3=O)[C@@H]1N2Cc1ccccc1 | nt | nt | nt | -1 | nt | nt | nt
Cc1ccc2nc(-c3cccnc3SCC(=O)N3c4ccccc4CC3C)[nH]c2c1 (centres undefined) | -22 | 29* | 0 | nt | -1 | -4 | 2
O=C(Nc1ccc(Oc2ccc3c(c2)C(=O)N(c2ccc(O)cc2)C3=O)cc1)c1cccs1 | -6 | 61* | 1 | 0 | -1 | -3 | -4
Cc1onc(-c2ccccc2)c1C(=O)Nc1ccc(S(=O)(=O)N2CCCCC2)cc1 | -7 | -10 | 1 | 13 | -1 | -7 | nt
CN1/C(=C\C(=O)COC(=O)CNC(=O)c2ccc3ccccc3c2)C(C)(C)c2ccccc21 | -2 | 34* | -1 | -21 | 0 | 8 | 1
CN(C)c1ccc(Nc2nc(-c3cccnc3)cs2)cc1 | -3 | -15 | 4 | -28 | 0 | 5 | nt
COc1ccc(OC)c2sc(NC(=O)c3cccc(N4C(=O)CCC4=O)c3)nc12 | 2 | 67* | 1 | -6 | -2 | -31 | 2
Cc1sc2ncn(CC(=O)NCCc3ccccc3)c(=O)c2c1C | 2 | -1 | -2 | 0 | -1 | -3 | nt
CCC(=O)N(C)C[C@H]1Oc2ncc(/C=C/c3ccccc3)cc2C(=O)N([C@@H](C)CO)C[C@H]1C | nt | nt | nt | -1 | nt | nt | nt
CO[C@H]1CN(C)C(=O)c2cc(NC(=O)c3cccc(Oc4ccccc4)c3)ccc2OC[C@H](C)NC[C@H]1C | nt | nt | nt | -7 | nt | nt | nt
Cc1cc(C)cc(NC(=O)C2CCN(S(=O)(=O)c3ccc4[nH]c(=O)ccc4c3)CC2)c1 | 1 | 46* | -2 | -14 | 1 | -3 | -5
O=C(Cn1c(O)c(/C=C2\C=Nc3ccccc32)sc1=O)Nc1ccc2c(c1)OCO2 | 3 | 36* | 0 | 6 | 1 | 33 | nt
CCCC#Cc1ccc2c(c1)O[C@@H](CN(C)CC1CCOCC1)[C@H](C)CN([C@H](C)CO)S2(=O)=O | nt | nt | nt | -7 | nt | nt | nt
Cc1ccccc1C(=O)Nc1nnc(CC(=O)N/N=C/c2ccncc2)s1 | nt | 38* | -6 | -5 | 1 | 3 | 0
O=C(CC1S/C(=N/N=C/c2cccs2)NC1=O)Nc1ccccc1F (centres undefined) | 0 | 32* | -2 | nt | 3 | -16 | 2
COc1ccccc1-c1ccc2c(c1)O[C@H](CN(C)C(=O)Nc1cccc(F)c1)[C@H](C)CN([C@H](C)CO)S2(=O)=O | nt | nt | nt | -1 | nt | nt | nt
CCCC(=O)Nc1ccc2c(c1)C(=O)N(C)C[C@@H](OC)[C@H](C)CN(C(=O)CC)[C@@H](C)CO2 | nt | nt | nt | 2 | nt | nt | nt
Cc1ccc(NC(=O)c2nnn(CC(=O)Nc3ccc4c(c3)OCO4)c2N)cc1C | 0 | 46* | -1 | 18 | -1 | 1 | -1
O=C1CC(C(=O)Nc2ccccc2)S/C(=N\N=C\c2ccco2)N1 (centres undefined) | 1 | 28* | -1 | nt | 0 | -12 | 5
CCNC(=O)c1ccc(CSc2nc3ccccc3s2)cc1 | 0 | -14 | 0 | nt | 0 | -5 | nt
